# Several values for one entry are separate records, joined by “and”; a condition that tells them apart may be missing. Identical values can stand only once. Activity calls are given as the source filed them. How the source made its calls: active means hit-call score of the fitted dose curve at least 0.9, where 1 is the maximum; inactive means score below 0.9.
# Test: BSK_hDFCGF_SRB: Viability Assessment in the BioMAP Diversity Plus: hDFCGF Assay (AID 2283061)
# Conditions: primary human foreskin fibroblasts
# Experimental: BSK_hDFCGF is a cell-based, multiplexed-readout assay that uses foreskin fibroblast, a human skin primary cell, with measurements taken at 24 hours after chemical dosing in a 96-well plate.BSK_hDFCGF_SRB is an assay component measured in the BSK_hDFCGF assay. It measures 0.1% sulforhodamine related to cell death using Sulforhodamine staining technology.Data from the assay component BSK_hDFCGF_SRB was analyzed into 1 assay endpoint. This assay endpoint, BSK_hDFCGF_SRB, was analyzed with bidirectional fitting relative to DMSO as the negative control and baseline of activity. Using a type of viability reporter, gain or loss-of-signal activity can be used to understand changes in the signaling. Furthermore, this assay endpoint can be referred to as a primary readout, because this assay has produced multiple assay endpoints where this one serves a signaling function. To generalize the intended target to other relatable targets, this assay endpoint is annotated to the cell morphology intended target family, where the subfamily is cell conformation.
# The levels of cell surface (or secreted, indicated by the prefix "s") biomarker endpoints were measured by ELISA. Overt cytotoxicity to cells in confluent adherent cultures (all systems other than the BT system) was assessed by measuring total protein levels using sulforhodamine B (SRB) staining in parallel cultures at the time of biomarker measurements, indicated as SRB endpoints. For proliferation assays for adherent cell types, individual cell types are cultured at sub-confluence and relative cell numbers quantified by SRB staining at time points optimized for each system (48 h: 3C and CASM3C systems; 72 h: BT and HDF3CGF systems; 96 h: SAg system). SRB was performed by staining cells with 0.1% SRB after fixation with 10% TCA and reading wells at 560 nm.Viability and proliferation of PBMC (T cells) was quantified by Alamar Blue reduction for the SAg and BT systems. For PBMC viability (referred to as PBMC Cytotoxicity within the assay endpoint names), cells were plated (75,000/well in a 96-well plate) and then chemical samples added for 1 h before addition of activators, SEB and TSST-1 (20 ng/mL final concentration each). Cells were incubated for 90 h. Then, Alamar Blue (20 uL/well) (Invitrogen, Cat DAL1100) was added for 6 h, and the plates were read with a fluorescence microplate reader at 546/580 nm (excitation/emission). For PBMC proliferation, cells were plated and activated as above but incubated for only 16 h prior to addition of Alamar Blue. Plates were read after 6 h.
Compound,AC50,outcome
CC(C)(C)c1ccc(O)c(O)c1,31.8 µM (active),–
CC[N+](CC)(CC)Cc1ccccc1,–,inactive
CCCCC(CC)C(=O)O (stereo not given),–,inactive
O=P(O)(O)CCC(F)(F)C(F)(F)C(F)(F)C(F)(F)C(F)(F)C(F)(F)C(F)(F)C(F)(F)F,–,inactive
Cc1[nH]nc2c1N=C(c1ccccc1Cl)c1cc([N+](=O)[O-])ccc1N2,–,inactive
C=CC(=O)OCCC(F)(F)C(F)(F)C(F)(F)C(F)(F)C(F)(F)C(F)(F)C(F)(F)C(F)(F)F,–,inactive
O=C(O)CCC(F)(F)C(F)(F)C(F)(F)C(F)(F)C(F)(F)F,–,inactive
O=C1NS(=O)(=O)c2ccccc21,–,inactive
Cc1cccc2c1ccc1ccccc12,–,inactive
O=C(CCCN1CCC(O)(c2ccc(Cl)cc2)CC1)c1ccc(F)cc1,–,inactive
CCCCCCCCCCCCCCC,–,inactive
O=P(O)(O)CCC(F)(F)C(F)(F)C(F)(F)C(F)(F)C(F)(F)C(F)(F)F,–,inactive
CCCCCCCCCCCC,8.02 µM (active) and 11.1 µM (active),–
CN(C)c1ccc(C(=C2C=CC(=[N+](C)C)C=C2)c2ccccc2)cc1,0.0082 µM (active),–
O=C(O)CCC(F)(F)C(F)(F)C(F)(F)C(F)(F)C(F)(F)C(F)(F)F,–,inactive
Clc1ccc(Nc2nnc(Cc3ccncc3)c3ccccc23)cc1,–,inactive
O=C(CC(=O)C(F)(F)C(F)(F)C(F)(F)F)c1cccs1,–,inactive
CC1=NN(c2ccccc2)C(=O)C1,–,inactive
Cc1ccc(C(=O)c2ccccc2)cc1,–,inactive
OCC(F)(F)C(F)(F)C(F)(F)C(F)(F)C(F)(F)C(F)(F)C(F)(F)C(F)(F)C(F)(F)C(F)(F)C(F)(F)F,–,inactive

Compound,AC50,outcome
N=C(N)c1ccc(OCCCCCOc2ccc(C(=N)N)cc2)cc1,25.8 µM (active),–
O=S(=O)(O)C(F)(F)C(F)(F)C(F)(F)C(F)(F)C(F)(F)C(F)(F)C(F)(F)C(F)(F)C(F)(F)C(F)(F)F,8.49 µM (active) and 8.79 µM (active),–
COc1cc(OC)nc(NC(=O)NS(=O)(=O)Nc2ccccc2C(=O)N(C)C)n1,–,inactive
C=COC(=O)C(C)(C)CCCCCC,37.5 µM (active),–
O=C(NCc1ncc(C(F)(F)F)cc1Cl)c1c(Cl)cccc1Cl,–,inactive
CS(=O)(=O)c1ccc([C@@H](CC2CCCC2)C(=O)Nc2cnccn2)cc1Cl,–,inactive
Oc1ccc(Cc2ccccc2O)cc1,–,inactive
O=C1OC2(c3ccccc31)c1cc(I)c(O)c(I)c1Oc1c2cc(I)c(O)c1I,–,inactive
CCCCCc1ccc(O)cc1,28.9 µM (active),–
CCCCCCCCCCCCCCCCCC[N+](C)(C)Cc1ccccc1,0.556 µM (active),–
C[C@]12CC[C@@H]3c4ccc(O)cc4CC[C@H]3[C@@H]1C[C@@H](O)[C@@H]2O,–,inactive
CN(CCO)S(=O)(=O)C(F)(F)C(F)(F)C(F)(F)C(F)(F)C(F)(F)C(F)(F)C(F)(F)C(F)(F)F,–,inactive
CCOC(=O)CN[C@@H](C(=O)N1CC[C@H]1C(=O)NCc1ccc(/C(N)=N/O)cc1)C1CCCCC1,–,inactive
O=C1c2ccc(O)c(O)c2C(=O)c2c(O)ccc(O)c21,–,inactive
OCC(CO)(CBr)CBr,–,inactive
COCN(COC)c1nc(N(COC)COC)nc(N(COC)COC)n1,–,inactive
C=CC(C)(CCC=C(C)C)OC(C)=O (stereo not given),36.1 µM (active),–
CCCCC(CC)C(=O)OCCOCCOCCOCCOC(=O)C(CC)CCCC (stereo not given),–,inactive
OCCN1CN(CCO)CN(CCO)C1,–,inactive
Cc1ccc(N=Nc2c(O)ccc3ccccc23)c(C)c1,–,inactive

# From PubChem BioAssay (EPA / NIEHS)
